Data from PubChem BioAssay AID1850 (Southern Research Specialized Biocontainment Screening …, 2009).
Several values for one entry are separate records, joined by “and”; a condition that tells them apart may be missing. Equal entries are not always repeated. In all, about 310,000 compounds went through this assay and about 1,000 (0.32%) were called active. Only a sample is shown. Potency and affinity values are given separately. A number with no mark means an inactive call. The rule behind the calls is not given here.

test: PhoP regulon inhibitors, Salmonella typhi PhoP promoter GFP reporter, confirmatory (AID 1850); conditions: fluorescence, 4 h, at 50 µM, stronger effect = higher value;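 note: 0% = induced wells with vehicle and 100% = uninduced wells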

| Structure (SMILES) | inhibition |
| --- | --- |
| Cc1cccc(OCCCC(=O)Nc2ccc(S(N)(=O)=O)cc2)c1 | -6.31% |
| CCCCCCSc1ccc(-c2nc3ccccn3c2NCCCC)cc1 | -1.64% |
| CC(C)CC(=O)c1c[nH]c(C(=O)NCCCN2CCOCC2)c1 | 0.393% |
| CCc1nnc(NC(=O)C=C(C)C)s1 | -12.1% |
| O=C(CSc1nccn1-c1ccccc1)NCc1ccc(F)cc1 | 5.7% |
| Cc1cc(C)cc(NC(=O)N2CCC(NC(=O)c3ccco3)CC2)c1 | -4.45% |
| COc1cc(C2(O)CCCCC2C)cc(OC)c1OC (configuration not stated) | 0.64% |
| CC(C)C(C(=O)NCc1ccco1)N(Cc1ccco1)C(=O)CNS(=O)(=O)c1ccc(F)cc1 (configuration not stated) | -1.96% |
| COc1ccc(Cl)cc1NC(=S)NCc1cccs1 | -1.43% |
| Cc1ccc(NC(=O)c2cc(NC(=O)C3CC=CCC3C(=O)O)ccc2N2CCOCC2)cc1 (configuration not stated) | -15.3% |
| C/C(=N\NC(=O)c1ccc(F)cc1)c1ccc(NC(=O)Cc2ccccc2)cc1 | -10.7% |
| Oc1ccccc1-c1nc(NCC2CCCO2)c2ccccc2n1 (configuration not stated) | -0.56% |
| COc1ccc(-c2cc(C(=O)NCC3CCCO3)c3ccccc3n2)c(OC)c1 (configuration not stated) | -4% |
| Oc1ccccc1Nc1nc(NCC2CCCO2)c2ccccc2n1 (configuration not stated) | 19.4% |
| COc1cccc(-c2nc(NCC3CCCO3)c3ccccc3n2)c1O (configuration not stated) | 0.02% |
| COc1ccccc1Nc1nc(NCC2CCCO2)c2ccccc2n1 (configuration not stated) | 29.6% |
| COc1ccc(S(=O)(=O)Nc2nc3ccccc3nc2NCC2CCCO2)cc1 (configuration not stated) | -1.23% |
| Oc1ccc(Cl)cc1Nc1nc(NCC2CCCO2)c2ccccc2n1 (configuration not stated) | 3.79% |
| c1ccc2c(NCC3CCCO3)nc(N3CCOCC3)nc2c1 (configuration not stated) | 0.7% |
| O=C1CN=C(c2ccc[nH]2)c2cc(Cl)ccc2N1 | -4.67% |
| COC(=O)C1SCC2C(=O)N(Cc3cccc(C)c3)CC(=O)N21 (configuration not stated) | 0.26% |

| Structure (SMILES) | inhibition |
| --- | --- |
| CN1C(=S)SC(C)(C)C1(C)NO (configuration not stated) | -6.1% |
| O=C(CSc1nccn1Cc1ccccc1)Nc1ccccc1 | -2.04% |
| CN(C)N1C(N)=C(C#N)C(c2ccc3c(c2)OCO3)C2=C1CC(C)(C)CC2=O (configuration not stated) | -10.5% |
| c1ccc(-c2nc(NCC3CCCO3)c3ccccc3n2)nc1 (configuration not stated) | 2.1% |
| CC(C)Oc1ccc(-c2nc(NCC3CCCO3)c3ccccc3n2)cc1 (configuration not stated) | -13.6% |
| O=C(CN1CCN(c2ccc([N+](=O)[O-])cc2Cl)CC1)N1CCOCC1 | 2.81% |
| CC[N+](C)(C)CCN(Cc1ccc(Cl)cc1)c1ccccn1 | 1.18% |
| COc1ccc(CN(CCN(C)C)c2ccccn2)cc1 | -13% and 6.04% |
| CCC(=O)N1CCc2cc(S(=O)(=O)NC(Cc3ccccc3)C(=O)O)ccc21 (configuration not stated) | -1.37% |
| Cc1nc(C(=O)NCCCO)cc2c1[nH]c1ccccc12 | -6.79% |
| Cc1ccc(S(=O)(=O)N(CC(=O)NCc2ccncc2)Cc2ccc(F)cc2)cc1 | 3.98% |
| NC(=S)N/N=C/c1c[nH]c2ccc(OCc3ccccc3)cc12 | -7.88% |
| COc1ccc2[nH]cc(/C=N/NS(=O)(=O)c3ccc(C)cc3)c2c1 | 15.2% |
| CSc1cccc(NC(=O)CCCOc2ccc(Cl)cc2C)c1 | -5.44% |
| CCCNCc1cc(Br)ccc1OCC(=O)NCCc1ccccc1 | -3.03% |
| CCN(CC)CCNCc1cc(Br)ccc1OCC(=O)NCc1ccccc1 | -28.2% |
| CCOc1ccccc1CNC(=O)Cn1ccc2cc(S(=O)(=O)N3CCCC3)ccc21 | 3.38% |
| Cc1c(C(=O)NC(Cc2ccccc2)c2nc3ccccc3[nH]2)cccc1[N+](=O)[O-] (configuration not stated) | -6.76% |
| O=Nc1c(O)[nH]c2c(F)cccc12 | -3.73% |
| O=Nc1c(O)n(Cc2ccccc2)c2ccccc12 | -9.56% |
| CCOC(=O)CC(c1ccc(N)cc1)n1c(C)ccc1C (configuration not stated) | -3.47% |

| Structure (SMILES) | inhibition |
| --- | --- |
| COc1ccc(Cc2noc(CN3CCCC(C(=O)c4cccs4)C3)n2)cc1OC (configuration not stated) | -18.4% |
| CCn1c(SCC(=O)NC2CCS(=O)(=O)C2)nnc1-c1ccccc1 (configuration not stated) | 3.32% |
| Cc1nnc(SCC(=O)NC2CCS(=O)(=O)C2)n1-c1ccccc1 (configuration not stated) | 6.38% |
| CN(C)c1nc(SCC(=O)Nc2ccccc2)nc(N2CCOCC2)n1 | 3.38% |
| O=C1CN(Cc2cc(=O)oc3cc4c(cc23)CCC4)CCN1 | -4.78% |
| CC1(C)C(=O)Nc2ccccc2N1C(=O)COC(=O)/C=C/c1ccc(OC(F)F)cc1 | -3.59% |
| COc1cccc(C(C(=O)NC2CCCCC2)N(C(=O)Cc2cccs2)c2ccc(-n3cnnn3)c(OC)c2)c1 (configuration not stated) | -9.92% |
| CC1CC(NC(=O)/C(C#N)=C/c2ccc[nH]2)CC(C)(C)C1 (configuration not stated) | 5.38% |
| N#C/C(=C\c1ccccc1)C(=O)NC1CC1 | 2.22% |
| COc1ccc(-n2nc(C(=O)NCC(=O)N3CCN(c4ccccc4)CC3)c3ccccc3c2=O)c(OC)c1 | 3.7% |
| CC(C)CCNc1nc(N2CCCC2)c2c(c1C#N)CCN(C)C2 | 19.4% |
| CCCCCNc1nc(NCCCO)c(C#N)c2c1CN(C)CC2 | -3.01% |
| CC1(c2ccc(Cl)cc2Cl)NC(=O)N(CC(=O)Nc2ccc3[nH]c(=O)[nH]c3c2)C1=O (configuration not stated) | -3.74% |
| COc1ccc(CNC(=O)C2CCCN(S(=O)(=O)N3CCC(C)CC3)C2)c(OC)c1 (configuration not stated) | -14.4% |
| CCN(CC)C(=O)c1sc(N2C(=O)Nc3ccccc3N2O)c(C(=O)OC)c1C | -7.07% |
| Cc1ccc(N2C(=O)CC(Sc3ncccc3C(=O)O)C2=O)cc1 (configuration not stated) | -7.58% |
| NC1=NC2(CCCCC2)N=C(Nc2ccc(F)cc2F)N1 | 19% |
| CCCCOc1ccc(N2C(N)=NC(N)=NC23CCCCC3)cc1 | 4.38% |
| Cc1ccc(NC2=NC3(CCCC3)N=C(N)N2)c(C)c1 | 13.7% |
| CCOc1ccc(NC2=NC(C)(C)N=C(N)N2)cc1 | 5.96% |
